Screening data from PubChem.
This excerpt belongs to a sample that is enriched for hits.
U2OS ROS induce = cancer cell ROS induction; U2OS ROS induction, H2DCF-DA fluorescence; ROS induction (% of piperlongumine), % at 10 µM; 2% of 46,000 active; AID 624156; in the data active means ROS induction above about 79%, passing the limit was not always enough
PD-1 reverse act = reversal of PD-1 mediated T-cell inhibition; primary human CD4 T cells, PD-L1 beads, CellTiter-Glo 96 h; activation, % (no concentration beside the values); 29,000 tested, under 10 active; AID 2316; call rule not given here
Large screens that a line does not name were inactive.

CC(C)NC(=O)Nc1ccc2c(c1)CC(=O)N([C@H](C)CO)C[C@H](C)[C@H](CN(C)Cc1ccncc1)O2	U2OS ROS induce 113
Cc1ccc(OCCN2CCN(c3cc(C)c(C#N)c4nc5ccccc5n34)CC2)cc1	U2OS ROS induce 100 (no result: PD-1 reverse act)
O=C1O[C@@H](c2ccccc2)[C@@H](c2ccccc2)N2[C@@H](c3ccccc3OCCO)[C@]3(C(=O)Nc4ccc(C#CCCO)cc43)[C@@H](C(=O)N3CCCCCCC3)[C@H]12	U2OS ROS induce 221 (no result: PD-1 reverse act)
CCc1ccccc1OCC(=O)Nc1ccc(C)cc1[N+](=O)[O-]	none
O=C(CSc1nnnn1-c1ccccc1)Nc1cc(Cl)ccc1C(=O)O	U2OS ROS induce 154
Cc1c(Cc2ccccc2)c(Cl)n2c(nc3ccccc32)c1C#N	U2OS ROS induce 164 (no result: PD-1 reverse act)
CCCc1cc(NCCc2ccccc2)n2c(nc3ccccc32)c1C#N	U2OS ROS induce 92 (no result: PD-1 reverse act)
CCOc1ccc(NC(=O)CN2C(=O)c3ccccc3S2(=O)=O)cc1	none
CCCCN1C(C)=NC(C(F)(F)F)(C(F)(F)F)C2=C1CC(C)(C)CC2=O	U2OS ROS induce 120
CCc1ccc2c(c1)=C(c1sc(N)nc1O)C(=O)N=2	none
C[C@H]1CN([C@@H](C)CO)C(=O)Cc2cc(NS(=O)(=O)c3ccc(Cl)cc3)ccc2O[C@@H]1CN(C)S(=O)(=O)c1ccc(Cl)cc1	U2OS ROS induce 84
COc1cc(-c2oc3cc(O)cc(O)c3c(=O)c2O[C@@H]2O[C@H](CO)[C@@H](O)[C@H](O)[C@H]2O)ccc1O[C@@H]1O[C@H](CO)[C@@H](O)[C@H](O)[C@H]1O	none
COc1cc(-c2oc3cc(O)c(OC)c(O)c3c(=O)c2OC)ccc1O	none
CCCSc1nc2c([nH]c3ccccc32)c(=O)n1-c1cc(C)cc(C)c1	none (no result: PD-1 reverse act)
COc1cc2c(cc1OC)CN(C(=O)[C@@H]1[C@H]3C(=O)O[C@H](c4ccccc4)[C@H](c4ccccc4)N3[C@H](c3ccc(O)cc3)[C@@]13C(=O)Nc1ccccc13)CC2	none (no result: PD-1 reverse act)
C=CCNC(=O)[C@@H]1[C@H]2C(=O)O[C@H](c3ccccc3)[C@H](c3ccccc3)N2[C@H](c2ccccc2OCCO)[C@@]12C(=O)N(C(=O)OCCOC)c1ccc(C#CCC(C(=O)OC)C(=O)OC)cc12	U2OS ROS induce 110 (no result: PD-1 reverse act)
O=C1c2ccccc2C(=O)N1CC12CC3CC(CC(C3)C1)C2	none
CS(=O)(=O)N(CC(=O)Nc1cccc(C(F)(F)F)c1)c1ccc(F)c(Cl)c1	none
COC(=O)c1cc(O)cc(OC)c1C(=O)c1c(O)cc(C)cc1OC	none
O=C(c1ccccc1)N1Cc2ccccc2[C@@H]2OC(c3ccc(OCCCO)cc3)=N[C@]2(CCS(=O)(=O)c2ccccc2)C1=O	none (no result: PD-1 reverse act)
CC(C)C(=O)NC1CCCCCCCCCCC1	none (no result: PD-1 reverse act)
CC(=O)c1ccc(NC(=O)CSc2ncnc3c2sc2nc4c(cc23)COC(C)(C)C4)cc1	none
CCOC(=O)c1cnc2c(C(F)(F)F)cccc2c1NCCCN1CCOCC1	U2OS ROS induce 113
CC(C)NC(=O)N(C)C[C@@H]1Oc2ccc(NC(=O)Nc3ccccc3)cc2CC(=O)N([C@H](C)CO)C[C@H]1C	none (no result: PD-1 reverse act)
CCCCn1c(CCNC(=O)c2ccco2)nc2ccccc21	U2OS ROS induce 81 (no result: PD-1 reverse act)
COc1ccccc1NC(=O)CSc1nc2ccccc2c(=O)n1-c1ccc(C)cc1	none
Cc1cc(N2CCCC2)n2c(nc3ccccc32)c1C#N	none (no result: PD-1 reverse act)
O=C(CSc1nc2ccccc2c2nc3ccccc3n12)NCCc1ccccc1	none (no result: PD-1 reverse act)
C[C@@H]1CCCCO[C@H](CN(C)S(=O)(=O)c2ccc(Cl)cc2)[C@@H](C)CN([C@H](C)CO)C(=O)c2cc(NS(=O)(=O)c3ccc(Cl)cc3)ccc2O1	none (no result: PD-1 reverse act)
CC(O)c1cccc(NC(=O)c2cnn3c2NC(c2cccs2)CC3C(F)(F)F)c1 (centres undefined)	none (no result: PD-1 reverse act)
C=CCNC(=O)[C@H]1[C@@H]2C(=O)O[C@@H](c3ccccc3)[C@@H](c3ccccc3)N2[C@@H](c2ccccc2OCCO)[C@]12C(=O)Nc1ccc(C#CC3(O)CCCCCC3)cc12	U2OS ROS induce 102 (no result: PD-1 reverse act)
CC1(C)CC(=O)C2=C(C1)N(Cc1ccco1)C(=O)NC2(C(F)(F)F)C(F)(F)F	none
C=CCNC(=O)c1cc2c(=O)n3cccc(C)c3nc2n(CC2CCCO2)c1=N (centres undefined)	U2OS ROS induce 90 (no result: PD-1 reverse act)
Cc1ccc(-c2noc(CN(C(C)C)S(=O)(=O)c3ccccc3)n2)cc1	none
C[C@@H]1CCCCO[C@@H](CN(C)S(=O)(=O)c2ccc(F)cc2)[C@@H](C)CN([C@H](C)CO)C(=O)c2cc(NC(=O)Nc3ccc(F)cc3)ccc2O1	none (no result: PD-1 reverse act)
CCOC(=O)c1cnc2ccc(OCC)cc2c1NCCCN1CCOCC1	none (no result: PD-1 reverse act)
C[C@H]1CN([C@@H](C)CO)C(=O)Cc2cc(NC(=O)CCN3CCOCC3)ccc2O[C@@H]1CN(C)C	none (no result: PD-1 reverse act)
COc1cc(O)c2c(=O)c(OC)c(-c3ccc(OC)c(OC)c3)oc2c1	none
COc1ccc(-c2nnc3sc(NC(=O)C(C)C)nn23)cc1	none (no result: PD-1 reverse act)
COc1ccc2c(c1)C(=O)/C(=C/c1ccc(N(C)C)cc1)CC2	U2OS ROS induce 122 (no result: PD-1 reverse act)
COc1ccc(OC)c(N(C)S(=O)(=O)c2cc(Br)cnc2N)c1	none (no result: PD-1 reverse act)
O=C1O[C@H](c2ccccc2)[C@H](c2ccccc2)N2[C@H]1[C@@H](C(=O)Nc1nc3ccccc3s1)[C@]1(C(=O)Nc3ccc(C#CC4(O)CCCCCC4)cc31)[C@H]2c1ccccc1OCCO	none (no result: PD-1 reverse act)
CC(C)NC(=O)Nc1ccc2c(c1)CC(=O)N([C@@H](C)CO)C[C@H](C)[C@H](CN(C)C(=O)Nc1ccccc1)O2	U2OS ROS induce 79
O=C(NN1C(=O)/C(=C\c2cccnc2)SC1=S)c1ccccc1	U2OS ROS induce 79
Cc1noc(C)c1NC(=O)Nc1ccc2c(c1)CC(=O)N([C@H](C)CO)C[C@@H](C)[C@@H](CN(C)S(=O)(=O)c1cccs1)O2	U2OS ROS induce 106 (no result: PD-1 reverse act)
COc1ccc(NC(=O)N(C)C[C@@H]2Oc3ccc(NC(=O)NC(C)C)cc3CC(=O)N([C@@H](C)CO)C[C@@H]2C)cc1	none (no result: PD-1 reverse act)
COc1ccc(CN(C)C[C@@H]2Oc3ccc(NC(=O)CCN4CCOCC4)cc3CC(=O)N([C@H](C)CO)C[C@H]2C)cc1	U2OS ROS induce 121 (no result: PD-1 reverse act)
O=C(CCn1cnc2ccccc2c1=O)Nc1ccc(S(=O)(=O)N2CCOCC2)cc1	none
COc1cccc(C(=O)c2oc3ccccc3c2NC(=O)CCc2ccccc2)c1	none
O=C(O)CCC(=O)c1ccc2c(c1)OCCCO2	none
CCN(C(=O)c1ccc(C(=O)N(CC)c2ccccc2)cc1)c1ccccc1	none (no result: PD-1 reverse act)
COc1cccc(Nc2nnc(-c3cc4cccc(OC)c4oc3=O)s2)c1	none (no result: PD-1 reverse act)
CCOC(=O)c1cnc2ccccc2c1NCCc1ccccc1	U2OS ROS induce 113 (no result: PD-1 reverse act)
Cc1ccc(S[C@]2(C(=O)NCCCN(C)C)CC(=O)N(C3CCCCC3)[C@@H]2c2ccc(CO)cc2I)cc1	none (no result: PD-1 reverse act)
CC(C)(C)OC(=O)N1CCC[C@H]1/C=N/NC(=O)CCCCCC(=O)Nc1ccccc1O	none (no result: PD-1 reverse act)
O=C1C(=O)N(c2ccccn2)C(c2ccccc2)C1C(=O)c1cccs1 (centres undefined)	none (no result: PD-1 reverse act)
C[C@@H]1CN([C@H](C)CO)C(=O)Cc2cc(N(C)C)ccc2O[C@@H]1CN(C)Cc1ccc(Oc2ccccc2)cc1	none
COC(=O)C(CC#Cc1ccc2c(c1)[C@]1(C(=O)N2)[C@H](c2ccc(O)cc2)N2[C@H](c3ccccc3)[C@H](c3ccccc3)OC(=O)[C@H]2[C@@H]1C(=O)N1CCCCCCC1)C(=O)OC	none (no result: PD-1 reverse act)
CCn1c(SCC(=O)N2CCN(c3ccccc3)CC2)nnc1-c1cc2cc(Cl)ccc2o1	none
CCOC(=O)c1c(CN(CC)CC)oc2ccc(OC)cc12	none
